From the supplement of paper PMC10849652
The full data set covers some 8,800 targets. This sample favours those with a hit. About 0.5% of all pairs of compound and target were hits. A number with no mark means an inactive call.

Columns and labels:
Test in all cases: log2 fold change, soluble protein after heating vs DMSO (PISA); higher = thermal stabilisation; K562 lysate, 10 uM; active = over 0.2 and 3.5 SD of the protein, either way, in both replicates (recomputed)
[1] = compound: Cc1cn(-c2cc(NC(=O)c3ccc(C)c(Nc4nccc(-c5cccnc5)n4)c3)cc(C(F)(F)F)c2)cn1 [nilotinib]
Outline: (§1)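 Pellets of K562 cells were dounce-homogenised in PBS pH 7.4 with 1 mM MgCl2, and the crude extract was held at 1 mg/mL protein for a 30 min treatment with 10 μM compound. Aliquots were heated for 3 min over 48°C-58°C and pooled before NP-40 was added to 0.5% at 4°C. The supernatant from 21,000xg for 90 min was quantified by TMTpro 16plex LC-MS/MS with channel sums equalised. Values are reported from duplicates as log-two fold change in thermal stability relative to solvent controls.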

[2] = compound: Cc1nc(Nc2n[nH]c3c2CN(C(=O)N[C@H](CN(C)C)c2ccccc2)C3(C)C)c2sccc2n1
Outline: as §1

[3] = compound: Cc1nc(Nc2ncc(C(=O)Nc3c(C)cccc3Cl)s2)cc(N2CCN(CCO)CC2)n1 [dasatinib]
Outline: as §1

[4] = compound: Cc1ncc(-c2ccnc(Nc3ccc(S(C)(=O)=O)cc3)n2)n1C(C)C
Outline: as §1

[5] = compound: Cn1cc(-c2ccc3c(c2)CCN3C(=O)Cc2cccc(C(F)(F)F)c2)c2c(N)ncnc21
Outline: as §1

[6] = compound: Cn1cc(CNCC2CCN(c3ncc(C(=O)NO)cn3)CC2)c2ccccc21 [quisinostat]
Outline: as §1

[7] = compound: Cn1cncc1[C@@](N)(c1ccc(Cl)cc1)c1ccc2c(c1)c(-c1cccc(Cl)c1)cc(=O)n2C [tipifarnib]
Outline: as §1

[8] = compound: NC(=O)Nc1cc(-c2cccc(F)c2)sc1C(=O)N[C@H]1CCCNC1
Outline: as §1

[9] = compound: NC(=O)c1cnc(N[C@@H]2CCCC[C@@H]2N)nc1Nc1cccc(-n2nccn2)c1
Outline: as §1

[10] = compound: NC1(c2ccc(-c3nc4ccn5c(=O)[nH]nc5c4cc3-c3ccccc3)cc2)CCC1
Outline: as §1

Sequence of UniProt O94916 (O94916 whole entry, looked up): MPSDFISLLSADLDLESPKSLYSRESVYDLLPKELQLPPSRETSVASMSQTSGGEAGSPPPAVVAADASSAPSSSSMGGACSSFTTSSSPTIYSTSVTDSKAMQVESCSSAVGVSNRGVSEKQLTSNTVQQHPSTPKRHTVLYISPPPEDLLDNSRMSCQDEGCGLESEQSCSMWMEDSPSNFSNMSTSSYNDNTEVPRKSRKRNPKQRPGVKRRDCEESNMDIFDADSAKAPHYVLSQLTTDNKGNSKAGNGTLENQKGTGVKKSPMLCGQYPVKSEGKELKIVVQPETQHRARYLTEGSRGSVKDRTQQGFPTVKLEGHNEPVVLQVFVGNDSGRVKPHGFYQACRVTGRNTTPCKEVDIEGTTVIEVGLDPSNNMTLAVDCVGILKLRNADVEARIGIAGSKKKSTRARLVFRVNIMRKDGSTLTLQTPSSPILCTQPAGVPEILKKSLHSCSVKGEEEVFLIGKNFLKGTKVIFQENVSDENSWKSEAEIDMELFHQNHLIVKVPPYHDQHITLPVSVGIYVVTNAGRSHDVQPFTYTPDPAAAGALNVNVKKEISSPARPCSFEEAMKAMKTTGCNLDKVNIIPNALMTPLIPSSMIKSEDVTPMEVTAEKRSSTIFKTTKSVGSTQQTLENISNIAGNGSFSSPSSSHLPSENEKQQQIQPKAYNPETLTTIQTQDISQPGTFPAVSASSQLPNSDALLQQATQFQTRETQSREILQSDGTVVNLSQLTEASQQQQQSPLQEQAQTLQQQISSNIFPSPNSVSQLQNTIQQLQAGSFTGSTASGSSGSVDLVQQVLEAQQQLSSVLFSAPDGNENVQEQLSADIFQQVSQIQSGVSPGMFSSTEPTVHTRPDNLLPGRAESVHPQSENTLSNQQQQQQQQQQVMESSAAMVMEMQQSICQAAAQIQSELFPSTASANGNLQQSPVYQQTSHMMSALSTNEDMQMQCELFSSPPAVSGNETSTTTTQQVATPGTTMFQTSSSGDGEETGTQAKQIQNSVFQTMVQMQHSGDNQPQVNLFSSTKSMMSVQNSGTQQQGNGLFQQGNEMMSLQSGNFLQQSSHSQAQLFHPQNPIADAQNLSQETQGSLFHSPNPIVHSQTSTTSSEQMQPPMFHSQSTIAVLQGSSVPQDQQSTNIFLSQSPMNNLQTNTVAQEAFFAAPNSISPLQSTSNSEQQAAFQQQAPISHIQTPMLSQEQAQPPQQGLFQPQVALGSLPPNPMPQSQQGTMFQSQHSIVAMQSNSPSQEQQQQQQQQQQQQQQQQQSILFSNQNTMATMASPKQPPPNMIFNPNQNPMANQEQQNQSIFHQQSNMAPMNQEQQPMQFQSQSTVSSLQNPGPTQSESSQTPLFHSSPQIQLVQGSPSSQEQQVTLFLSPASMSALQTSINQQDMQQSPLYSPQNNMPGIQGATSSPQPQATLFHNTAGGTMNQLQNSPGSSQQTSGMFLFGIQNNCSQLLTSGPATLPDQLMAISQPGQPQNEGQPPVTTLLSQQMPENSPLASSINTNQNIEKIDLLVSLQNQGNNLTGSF
Sequence of UniProt P52701 (P52701 whole entry, looked up): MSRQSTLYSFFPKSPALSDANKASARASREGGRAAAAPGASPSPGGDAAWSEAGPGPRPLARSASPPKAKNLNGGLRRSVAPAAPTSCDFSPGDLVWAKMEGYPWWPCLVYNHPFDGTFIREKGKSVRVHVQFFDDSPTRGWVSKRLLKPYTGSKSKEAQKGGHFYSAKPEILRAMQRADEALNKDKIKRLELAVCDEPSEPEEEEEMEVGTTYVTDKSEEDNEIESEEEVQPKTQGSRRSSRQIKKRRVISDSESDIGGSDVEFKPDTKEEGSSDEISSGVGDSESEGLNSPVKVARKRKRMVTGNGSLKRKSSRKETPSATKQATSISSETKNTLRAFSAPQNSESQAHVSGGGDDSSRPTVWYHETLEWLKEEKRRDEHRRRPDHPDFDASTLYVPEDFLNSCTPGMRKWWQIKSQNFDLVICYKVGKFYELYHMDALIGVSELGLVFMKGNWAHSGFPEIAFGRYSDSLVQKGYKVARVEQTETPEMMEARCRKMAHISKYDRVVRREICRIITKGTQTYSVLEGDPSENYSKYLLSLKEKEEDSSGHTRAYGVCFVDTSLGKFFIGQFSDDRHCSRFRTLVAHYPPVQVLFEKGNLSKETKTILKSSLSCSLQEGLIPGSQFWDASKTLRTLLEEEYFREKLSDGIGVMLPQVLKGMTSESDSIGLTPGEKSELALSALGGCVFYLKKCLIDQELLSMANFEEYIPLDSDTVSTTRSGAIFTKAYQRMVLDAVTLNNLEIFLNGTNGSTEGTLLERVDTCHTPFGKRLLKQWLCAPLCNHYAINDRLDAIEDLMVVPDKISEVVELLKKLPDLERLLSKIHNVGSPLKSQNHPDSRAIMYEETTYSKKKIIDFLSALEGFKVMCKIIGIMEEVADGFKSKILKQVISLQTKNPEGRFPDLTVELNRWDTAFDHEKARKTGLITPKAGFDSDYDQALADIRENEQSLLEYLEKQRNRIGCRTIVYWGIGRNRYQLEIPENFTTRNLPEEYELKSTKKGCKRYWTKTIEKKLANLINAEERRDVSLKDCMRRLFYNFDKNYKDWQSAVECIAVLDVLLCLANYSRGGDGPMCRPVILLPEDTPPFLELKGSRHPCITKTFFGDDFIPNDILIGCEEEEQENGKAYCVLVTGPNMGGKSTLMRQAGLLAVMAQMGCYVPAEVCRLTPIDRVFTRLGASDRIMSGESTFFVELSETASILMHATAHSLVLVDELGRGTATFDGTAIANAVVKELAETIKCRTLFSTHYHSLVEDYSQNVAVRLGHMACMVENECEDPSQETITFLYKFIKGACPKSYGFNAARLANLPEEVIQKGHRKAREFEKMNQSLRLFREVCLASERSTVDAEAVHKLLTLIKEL
Sequence of UniProt O43913 (O43913 whole entry, looked up): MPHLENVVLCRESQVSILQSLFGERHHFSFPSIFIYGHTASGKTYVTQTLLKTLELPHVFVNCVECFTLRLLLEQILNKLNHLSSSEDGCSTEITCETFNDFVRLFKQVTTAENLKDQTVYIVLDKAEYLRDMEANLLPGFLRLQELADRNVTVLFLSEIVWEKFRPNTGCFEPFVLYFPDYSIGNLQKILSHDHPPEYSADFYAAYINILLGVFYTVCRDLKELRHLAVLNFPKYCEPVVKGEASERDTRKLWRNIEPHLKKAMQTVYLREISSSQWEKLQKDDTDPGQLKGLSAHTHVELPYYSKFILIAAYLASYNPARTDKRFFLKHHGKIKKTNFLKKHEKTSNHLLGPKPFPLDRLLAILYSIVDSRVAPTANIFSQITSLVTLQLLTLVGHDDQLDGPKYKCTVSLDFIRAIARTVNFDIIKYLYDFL
Sequence of UniProt Q13469 (Q13469 whole entry, looked up): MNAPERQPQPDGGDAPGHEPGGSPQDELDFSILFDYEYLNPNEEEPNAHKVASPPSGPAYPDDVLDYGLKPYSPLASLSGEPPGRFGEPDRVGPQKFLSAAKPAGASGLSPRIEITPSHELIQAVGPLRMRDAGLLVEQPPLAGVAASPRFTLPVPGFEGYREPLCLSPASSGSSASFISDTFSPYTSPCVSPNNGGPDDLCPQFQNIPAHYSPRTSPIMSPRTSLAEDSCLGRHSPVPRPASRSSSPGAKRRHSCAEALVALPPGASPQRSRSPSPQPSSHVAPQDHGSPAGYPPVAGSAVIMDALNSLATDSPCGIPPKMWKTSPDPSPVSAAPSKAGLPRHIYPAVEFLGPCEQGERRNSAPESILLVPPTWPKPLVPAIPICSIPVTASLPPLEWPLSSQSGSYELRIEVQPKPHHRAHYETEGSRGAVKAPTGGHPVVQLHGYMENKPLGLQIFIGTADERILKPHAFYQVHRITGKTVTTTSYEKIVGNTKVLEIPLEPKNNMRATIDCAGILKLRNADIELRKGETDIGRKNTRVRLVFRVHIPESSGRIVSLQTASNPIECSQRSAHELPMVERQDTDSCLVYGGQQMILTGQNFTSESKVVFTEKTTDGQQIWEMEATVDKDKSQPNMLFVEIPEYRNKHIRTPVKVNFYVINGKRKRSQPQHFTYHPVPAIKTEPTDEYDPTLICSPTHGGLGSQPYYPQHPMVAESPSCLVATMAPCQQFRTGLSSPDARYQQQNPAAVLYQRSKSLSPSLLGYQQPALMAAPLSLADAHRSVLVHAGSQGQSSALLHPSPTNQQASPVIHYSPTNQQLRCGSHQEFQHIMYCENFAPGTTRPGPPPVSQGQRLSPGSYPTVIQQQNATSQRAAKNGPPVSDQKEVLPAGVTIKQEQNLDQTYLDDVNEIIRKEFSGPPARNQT
Sequence of UniProt P00480 (P00480 whole entry, looked up): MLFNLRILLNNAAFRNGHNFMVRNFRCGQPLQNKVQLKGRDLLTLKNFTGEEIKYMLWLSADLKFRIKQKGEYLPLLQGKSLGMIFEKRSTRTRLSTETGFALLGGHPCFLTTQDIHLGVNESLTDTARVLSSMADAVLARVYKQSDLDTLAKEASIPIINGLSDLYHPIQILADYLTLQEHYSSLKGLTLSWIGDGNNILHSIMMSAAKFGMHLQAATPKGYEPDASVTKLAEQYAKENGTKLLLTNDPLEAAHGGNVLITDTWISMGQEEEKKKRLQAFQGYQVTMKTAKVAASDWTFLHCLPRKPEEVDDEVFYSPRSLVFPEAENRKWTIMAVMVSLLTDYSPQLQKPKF
Sequence of UniProt Q9BV86 (Q9BV86 whole entry, looked up): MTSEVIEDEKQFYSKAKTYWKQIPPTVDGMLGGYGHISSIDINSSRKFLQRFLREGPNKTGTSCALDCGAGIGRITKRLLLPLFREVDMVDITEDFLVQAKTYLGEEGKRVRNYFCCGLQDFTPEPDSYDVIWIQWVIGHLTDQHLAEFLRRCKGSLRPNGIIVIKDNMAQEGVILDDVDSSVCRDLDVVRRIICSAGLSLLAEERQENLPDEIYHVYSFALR
Sequence of UniProt Q9NZJ9 (Q9NZJ9 whole entry, looked up): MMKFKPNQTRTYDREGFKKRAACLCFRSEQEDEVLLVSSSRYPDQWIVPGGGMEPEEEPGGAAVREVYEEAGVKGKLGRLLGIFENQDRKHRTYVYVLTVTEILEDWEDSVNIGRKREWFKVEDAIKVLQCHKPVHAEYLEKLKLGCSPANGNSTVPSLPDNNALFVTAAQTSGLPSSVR

Target	log2 fold change [1]	log2 fold change [2]	log2 fold change [3]	log2 fold change [4]	log2 fold change [5]	log2 fold change [6]	log2 fold change [7]	log2 fold change [8]	log2 fold change [9]	log2 fold change [10]
NUB1 (UniProt Q9Y5A7)	-0.021	0.025	-0.03	0.028	0.014	0.035	0.003	0.018	0.004	-0.002
OSBPL3 isoform 2 (UniProt Q9H4L5)	0.085	-0.048	-0.191	-0.026	0.024	-0.051	-0.02	0.003	0.017	-0.151
NFAT5 isoform 5 (UniProt O94916)	-0.012	-0.07	0.008	0.046	-0.014	-0.172	-0.032	0.031	0.018	0.039
MSH6 (UniProt P52701)	-0.005	0.011	-0.073	-0.002	0.03	-0.091	-0.009	0.072	0.006	-0.045
PBK (UniProt Q96KB5)	-0.01	0.006	-0.035	0.017	0.017	-0.02	0.033	0.032	0.017	0.024
NSL1 (UniProt Q96IY1)	-0.018	0.005	-0.01	-0.014	0	-0.009	0.024	-0.003	0.01	-0.007
NARS2 (UniProt Q96I59)	0.019	-0.027	-0.046	-0.014	0.026	-0.023	0.007	0.051	0.037	-0.037
NDC1 (UniProt Q9BTX1)	-0.019	-0.006	-0.071	-0.018	0.052	-0.03	0.009	0	-0.01	-0.028
OAT (UniProt P04181)	0.012	-0.038	-0.033	0.003	-0.012	-0.002	0.024	-0.01	0.019	-0.018
ORC5 (UniProt O43913)	-0.043	-0.004	-0.047	0.019	0.098	-0.107	-0.004	0.098	0.047	-0.073
NLRP2 (UniProt Q9NX02)	-0.002	0.013	-0.019	0.007	0.032	-0.031	-0.008	0.013	0.003	0.026
ORC2 (UniProt Q13416)	0	0.009	-0.036	-0.014	-0.004	-0.016	0.004	0.095	-0.004	-0.029
NQO1 (UniProt P15559)	0.051	-0.031	0.244	0.022	-0.104	0.021	0.042	0.042	-0.027	0.056
NMRAL1 (UniProt Q9HBL8)	-0.017	0.004	-0.035	-0.005	-0.039	0.025	0.01	-0.021	0.012	0.045
NUDT4 isoform 2 (UniProt Q9NZJ9)	-0.004	0.012	0.13	-0.002	0.038	-0.012	-0.044	0.016	-0.042	0.043
NIPBL (UniProt Q6KC79)	0.06	-0.002	-0.037	0.019	0.091	-0.043	0.014	0.02	0.003	0.018
PAN2 isoform 2 (UniProt Q504Q3)	0.072	0.013	-0.012	0.046	0.079	-0.036	-0.049	0.056	0.02	-0.028
NUMB (UniProt P49757)	-0.03	-0.024	-0.072	-0.008	0.001	-0.02	0.001	-0.029	-0.026	0.003
NOA1 (UniProt Q8NC60)	-0.041	-0.012	-0.05	-0.011	-0.036	-0.089	-0.027	0.059	0.04	-0.001
NFATC4 isoform 2 (UniProt Q14934)	-0.046	-0.018	0.055	0.04	-0.041	-0.07	-0.066	0.01	-0.017	–

Target	log2 fold change [1]	log2 fold change [2]	log2 fold change [3]	log2 fold change [4]	log2 fold change [5]	log2 fold change [6]	log2 fold change [7]	log2 fold change [8]	log2 fold change [9]	log2 fold change [10]
NUDT4 (UniProt Q9NZJ9)	0.115	-0.03	0.038	-0.002	0.006	0.129	0.11	0.018	-0.059	0.022
PANK1 (UniProt Q8TE04)	-0.005	0.014	-0.028	-0.05	0.053	-0.039	0.079	0.062	-0.007	0.062
NIPSNAP3A (UniProt Q9UFN0)	0.001	0.016	0.028	0.008	-0.054	-0.053	0.015	0.007	-0.052	-0.025
PANK2 (UniProt Q9BZ23)	-0.068	-0.111	0.135	0.001	-0.032	0.045	0.126	-0.053	-0.005	–
NEBL isoform 2 (UniProt O76041)	-0.022	-0.001	-0.029	0.015	-0.072	0.012	-0.021	-0.017	-0.027	-0.007
MVB12A (UniProt Q96EY5)	-0.025	-0.05	0.006	0.008	0.04	0.033	0.032	0.022	-0.009	0.036
MTOR (UniProt P42345)	0.007	-0.022	-0.064	0.001	0.039	-0.067	0.015	0.04	0.017	-0.033
NTMT1 (UniProt Q9BV86)	-0.033	-0.026	-0.053	0.002	0.047	-0.051	0.012	0.07	-0.049	-0.002
OSBPL1A (UniProt Q9BXW6)	-0.07	-0.02	-0.044	-0.051	-0.027	-0.147	0.015	0	-0.024	-0.388 (active)
PAIP2 (UniProt Q9BPZ3)	0.136	0.062	-0.047	-0.009	-0.049	0.007	-0.1	-0.087	-0.02	-0.018
NUP188 (UniProt Q5SRE5)	0.025	-0.003	-0.074	-0.002	0.055	-0.024	-0.047	0.043	0.03	0.009
NCAPD3 (UniProt P42695)	0.005	-0.022	-0.041	0.005	0.005	-0.06	0.005	0.078	-0.014	-0.028
PARP14 (UniProt Q460N5)	0.004	-0.022	-0.024	0.068	0.256	-0.025	-0.068	0.128	0.051	-0.09
MRPL53 (UniProt Q96EL3)	-0.04	0.026	-0.018	0.015	0.06	0.02	-0.034	-0.041	-0.006	0.031
MYO9A isoform 4 (UniProt B2RTY4)	0.059	-0.044	-0.176	0	0.052	-0.074	-0.005	0.112	0.039	-0.112
NEK9 (UniProt Q8TD19)	-0.024	0.13	-0.002	0.007	0.001	-0.042	-0.018	0.033	0.003	-0.026
NFATC1 (UniProt O95644)	-0.048	-0.055	0.014	0.014	0.037	-0.097	0.006	0.042	-0.002	-0.058
MRPS12 (UniProt O15235)	-0.026	0.061	-0.104	-0.041	-0.007	-0.051	-0.012	0.01	0.018	0.063
MTHFD1L (UniProt B7ZM99)	-0.017	0.028	-0.061	0.002	0.046	-0.055	-0.01	0.074	0.019	-0.017
OGFOD2 (UniProt Q6N063)	-0.002	0.005	0.006	0.063	0.048	0.031	0.026	0.049	-0.017	0.049

Target	log2 fold change [1]	log2 fold change [2]	log2 fold change [3]	log2 fold change [4]	log2 fold change [5]	log2 fold change [6]	log2 fold change [7]	log2 fold change [8]	log2 fold change [9]	log2 fold change [10]
MTFP1 (UniProt Q9UDX5)	0.044	-0.021	0.069	0.043	0.008	0.133	-0.014	0.02	-0.103	-0.004
NF1 (UniProt P21359)	-0.021	0.053	0.007	-0.039	0.024	-0.059	0.018	0.041	0.016	-0.016
ORC3 isoform 2 (UniProt Q9UBD5)	-0.014	0	-0.084	-0.014	-0.012	-0.038	-0.014	0.099	0.027	-0.079
NAA38 isoform 2 (UniProt Q9BRA0)	-0.024	0.059	-0.014	-0.007	0.001	0.03	-0.03	0.027	0.016	-0.019
NUSAP1 (UniProt Q9BXS6)	-0.001	0.004	0.045	-0.009	-0.047	0.038	-0.016	-0.024	0.002	-0.055
MRPL51 (UniProt Q4U2R6)	-0.029	-0.006	-0.056	-0.054	-0.055	0.27 (active)	-0.003	0.055	-0.003	0.024
NSUN2 (UniProt Q08J23)	0.013	-0.004	-0.023	-0.005	0.022	0.007	0.027	0.024	-0.009	-0.011
OLA1 (UniProt Q9NTK5)	0.001	-0.009	-0.023	0.006	0.018	-0.008	0.018	0.022	-0.006	0.025
MT-ND1 (UniProt P03886)	-0.054	0.005	0.018	-0.074	0.035	-0.094	-0.125	0.033	-0.024	-0.059
NMT1 (UniProt P30419)	-0.037	0.044	0.058	-0.016	-0.022	-0.065	0.001	0.007	-0.005	-0.057
OTUD7B (UniProt Q6GQQ9)	-0.017	0.017	0.005	0.03	0.027	-0.252	0.05	0.142	0.026	-0.095
NCAPH (UniProt Q15003)	-0.033	0	-0.03	-0.017	-0.017	0.005	0.023	0.013	0.006	-0.017
NR3C1 isoform 3 (UniProt P04150)	-0.021	-0.069	-0.042	0.044	-0.014	-0.032	-0.038	0.035	0.03	-0.021
NCK1 (UniProt P16333)	-0.071	0.015	-0.005	-0.037	-0.015	-0.053	0.018	0.029	0.001	0.008
OTC (UniProt P00480)	-0.105	-0.023	-0.347	-0.159	0.106	-0.492	0.054	-0.055	0.071	-0.075
NR2F2 (UniProt P24468)	-0.063	0.107	-0.027	-0.125	-0.006	-0.024	0.034	0.125	0.024	0.029
NFATC2 (UniProt Q13469)	-0.001	-0.052	-0.033	0.061	-0.001	-0.133	-0.021	0.024	-0.025	-0.023
NOSIP (UniProt Q9Y314)	0.005	0.009	-0.018	0.027	-0.019	-0.151	-0.021	0.003	-0.015	0.006
MYH11 isoform 2 (UniProt P35749)	-0.072	-0.022	-0.043	-0.011	0.014	0.099	-0.045	-0.029	0.013	-0.032
